Some test systems named below: NCI-H23 lung; NCI-H226 lung; NCI-H322M lung; HOP-62 NSCLC; NCI-H460 lung; HOP-92 NSCLC; NCI-H522 lung; A549/ATCC NSCLC; 786-0 renal; COLO 205 colon; DU-145 prostate; MALME-3M melanoma; MDA-MB-231 breast; SF-268 CNS; SF-295 CNS; SF-539 CNS; UACC-257 melanoma; M14 melanoma; K-562 leukemia; RXF 393 renal.
Common to all, as to experiment: NCI-60 one-dose screen, 48 h (100 = growth as untreated, 0 = no growth, -100 = all killed)
What all share (settings): 10 µM unless noted

The panel holds about 83,000 compounds, 20% with a hit somewhere; the sample as a whole holds those more often.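 Negative percent growth values reflect cell death: -40 means 40% of the cells present at the start died, and -100 means all died.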 Unmarked numbers belong to inactive results. The source made the active and inactive calls. The calls were made as follows: active = growth percent below 10; inactive = the rest.

As for `Cc1ccc(/C=C/C(=O)c2ccc(N)cc2)c(C)c1`, the growth in the assay on NCI-H23 lung was 10.4%; in the assay with NCI-H226 lung, 109%; in the assay with NCI-H322M lung, 93%; in the assay on HOP-62 NSCLC, 104%; with NCI-H460 lung it was 97.2%; in the assay with HOP-92 NSCLC it was 88.2%. For the same compound, the growth with NCI-H522 lung was -76.5% (active); in the assay on A549/ATCC NSCLC, 99.2%; in the assay with 786-0 renal, -63.5% (active); with COLO 205 colon it was 60.3%; in the assay with DU-145 prostate, 78.3%; in the assay with MALME-3M melanoma it was -75.6% (active). For the same compound, the growth in the assay on MDA-MB-231 breast was 56.8%; in the assay with SF-268 CNS it was 36.6%; in the assay with SF-295 CNS, 95.5%; in the assay on SF-539 CNS it was 91%; in the assay with UACC-257 melanoma it was 108%; with M14 melanoma it was 50.6%.
Regarding `COc1ccccc1-c1c(-c2ccc(Cl)cc2)c2cc3c(cc2[nH]c1=O)OCCO3`, the growth was 72.8% in the assay with NCI-H23 lung; 84% in the assay with NCI-H226 lung; 89% in the assay with NCI-H322M lung; 89.8% in the assay on HOP-62 NSCLC; 66.3% with NCI-H460 lung; 80.7% in the assay on HOP-92 NSCLC. In addition, the growth was 62.4% with NCI-H522 lung; 63.6% in the assay on A549/ATCC NSCLC; 85.4% in the assay on 786-0 renal; 92.6% in the assay with COLO 205 colon; 83.6% with DU-145 prostate; 44.3% with K-562 leukemia. Further, the growth was 87.4% in the assay with MALME-3M melanoma; 95.5% with MDA-MB-231 breast; 68.2% in the assay with SF-268 CNS; 58.5% with SF-295 CNS; 88.2% in the assay with SF-539 CNS; 73% in the assay with UACC-257 melanoma. The growth with M14 melanoma was 72.5%.
Consider `CCOC(=O)c1c(SC)nn(-c2cc(=O)[nH]c3ccc(Br)cc23)c1N`, for which the growth with NCI-H23 lung is 96%; with NCI-H226 lung, 99.2%; in the assay on NCI-H322M lung, 106%; in the assay on HOP-62 NSCLC, 89.7%; with NCI-H460 lung, 87.8%; in the assay with HOP-92 NSCLC, 95.8%. Moreover, the growth in the assay with NCI-H522 lung is 95.1%; with A549/ATCC NSCLC, 98.1%; in the assay with 786-0 renal, 97.6%; with COLO 205 colon, 98.2%; in the assay with DU-145 prostate, 94.6%; in the assay with MALME-3M melanoma, 105%. The growth is 110% with MDA-MB-231 breast; 90.7% in the assay with SF-268 CNS; 107% in the assay on SF-295 CNS; 102% in the assay with SF-539 CNS; 112% with UACC-257 melanoma.
As to `COc1cccc2cc(-c3cc4ccccc4[nH]3)/c(=N/C(=S)Nc3ccc(C)cc3)oc12`, the growth with NCI-H23 lung was 67.9%; with NCI-H226 lung it was 55.1%; with NCI-H322M lung, 80.1%; with HOP-62 NSCLC, 22%; in the assay with NCI-H460 lung, 51.1%; in the assay with HOP-92 NSCLC it was -6.31% (active). In addition, the growth in the assay on NCI-H522 lung was 84.8%; in the assay with A549/ATCC NSCLC, 79.9%; with 786-0 renal it was 59%; in the assay with COLO 205 colon, 99.4%; in the assay on DU-145 prostate it was 66.4%; in the assay on K-562 leukemia, 80.4%. Further, the growth in the assay with MALME-3M melanoma is 66.6%; in the assay on MDA-MB-231 breast it was 39.4%; with SF-268 CNS, 72.3%; with SF-295 CNS, 79.5%; in the assay with SF-539 CNS it was 45.7%; with UACC-257 melanoma, 103%. Moreover, the growth with M14 melanoma is 95%.
In the case of `COc1cc2nc(-c3ccc(C#N)cc3)[nH]c(=O)c2cc1OC`, the growth with NCI-H23 lung was 104%; in the assay with NCI-H226 lung, 91.4%; in the assay with NCI-H322M lung it was 211%; with HOP-62 NSCLC, 92.8%; in the assay with NCI-H460 lung, 105%; with HOP-92 NSCLC it was 127%. Besides, the growth in the assay with NCI-H522 lung was 104%; in the assay on A549/ATCC NSCLC, 15.5%; in the assay on 786-0 renal, 61.3%; in the assay with COLO 205 colon it was 132%; with DU-145 prostate, 105%; in the assay on MALME-3M melanoma, 263%. Also, the growth with MDA-MB-231 breast is 94%; in the assay with SF-268 CNS it was 100%; in the assay on SF-295 CNS, 95.9%; in the assay with SF-539 CNS, 101%; with UACC-257 melanoma, -1.56% (active); with M14 melanoma, 87.7%.
For `O=C(O)c1ccc[n+](CC(=O)N2CCN(c3cc4c(cc3F)c(=O)c(C(=O)O)cn4C3CC3)CC2)c1`, the growth in the assay on NCI-H23 lung was 87.7%; with NCI-H226 lung, 93.7%; in the assay on NCI-H322M lung, 103%; in the assay on HOP-62 NSCLC, 105%; in the assay on NCI-H460 lung, 95.6%; with HOP-92 NSCLC, 109%. In addition, the growth in the assay with NCI-H522 lung was -86.6% (active); in the assay with A549/ATCC NSCLC, 106%; in the assay on 786-0 renal, 58.9%; in the assay on COLO 205 colon it was 45.4%; in the assay with DU-145 prostate it was 96.1%; with MALME-3M melanoma, -34% (active). For the same compound, the growth is 98.3% in the assay with MDA-MB-231 breast; 70.1% in the assay on SF-268 CNS; 116% in the assay with SF-295 CNS; 69.1% with SF-539 CNS; 80.1% in the assay with UACC-257 melanoma.
As for `O=C1OC(=O)C2C1CC=CC2c1ccccc1` (stereo not given), the growth in the assay with NCI-H23 lung is 84.7%; in the assay on NCI-H226 lung it was 90.6%; in the assay on NCI-H322M lung, 102%; in the assay on HOP-62 NSCLC it was 78.8%; with NCI-H460 lung, 75.5%; in the assay with HOP-92 NSCLC, 85.3%. Besides, the growth with NCI-H522 lung is 93.6%; in the assay on A549/ATCC NSCLC it was 88%; in the assay on 786-0 renal, 94.9%; with COLO 205 colon, 93.7%; in the assay with DU-145 prostate, 94%; with MALME-3M melanoma it was 78.8%. Besides, the growth in the assay with MDA-MB-231 breast is 93.7%; with RXF 393 renal, 102%; with SF-268 CNS, 91.1%; in the assay on SF-295 CNS, 95.8%; in the assay with SF-539 CNS, 88.3%; in the assay on UACC-257 melanoma it was 107%. Besides, the growth in the assay with M14 melanoma was 97.4%.
As to `C[C@@H]1CN(Cc2ccc(/C=C/c3n[nH]c4ccc5nc(-c6cn[nH]c6C(F)(F)F)c6c(c5c34)CCCC6)cc2)C[C@H](C)O1`, the growth with NCI-H23 lung was 31.9%; in the assay on NCI-H226 lung, 45.3%; in the assay on NCI-H322M lung it was 45.1%; in the assay on HOP-62 NSCLC, 36.7%; with NCI-H460 lung, -4.09% (active); in the assay on HOP-92 NSCLC, 41.4%. For the same compound, the growth is 21% in the assay on NCI-H522 lung; 25.3% in the assay on A549/ATCC NSCLC; 26.6% in the assay with 786-0 renal; 1.61% (active) in the assay with COLO 205 colon; 27.7% with DU-145 prostate; 10.4% in the assay on K-562 leukemia. The growth with MALME-3M melanoma was 41.2%; in the assay with MDA-MB-231 breast, 12.9%; in the assay with SF-268 CNS, 36.5%; with SF-295 CNS, 38.4%; with SF-539 CNS, 7.28% (active); with UACC-257 melanoma, 75.5%. Moreover, the growth with M14 melanoma is 18.9%.
In the case of `Cc1ccc(C(c2c(O)c3cc(Br)ccc3[nH]c2=O)c2c(O)c3cc(Br)ccc3[nH]c2=O)cc1`, the growth with NCI-H23 lung was 86.7%; in the assay with NCI-H226 lung, 74%; in the assay on NCI-H322M lung it was 96.7%; with HOP-62 NSCLC, 77%; with NCI-H460 lung it was 89.5%; in the assay with HOP-92 NSCLC, 74.1%. Further, the growth is 77.8% in the assay on NCI-H522 lung; 89.5% in the assay with A549/ATCC NSCLC; 92.6% in the assay with 786-0 renal; 111% in the assay with COLO 205 colon; 102% in the assay on DU-145 prostate; 91% in the assay on MALME-3M melanoma. For the same compound, the growth in the assay with MDA-MB-231 breast was 70.5%; in the assay on SF-268 CNS it was 87.1%; in the assay with SF-295 CNS it was 75.6%; in the assay with SF-539 CNS it was 91.2%; in the assay on UACC-257 melanoma, 98.3%; in the assay on M14 melanoma it was 93.3%.
On to `CC1(C)CCCN1CCCN1c2ccccc2Sc2ccc(Cl)cc21`, for which the growth was 72.5% in the assay with NCI-H23 lung; 82.9% with NCI-H226 lung; 74.1% in the assay on NCI-H322M lung; 77% with HOP-62 NSCLC; 60.8% with NCI-H460 lung; 62.9% in the assay with HOP-92 NSCLC. Moreover, the growth with NCI-H522 lung is 76.6%; in the assay on A549/ATCC NSCLC it was 83.8%; in the assay on 786-0 renal it was 54.2%; with COLO 205 colon, 43.6%; with DU-145 prostate, 78.5%; in the assay on K-562 leukemia it was 14.2%. Besides, the growth in the assay with MALME-3M melanoma is 67.2%; with MDA-MB-231 breast it was 45.5%; in the assay with SF-268 CNS, 76.3%; in the assay with SF-295 CNS, 68.2%; in the assay with SF-539 CNS, 78.2%; with UACC-257 melanoma, 105%. Besides, in the assay on M14 melanoma, the growth was 39.1%.
With `COc1ccc(NC(=O)c2sc3nc(C)c(C(=O)CCc4cccc(OC)c4)cc3c2N)cc1`, the growth was 81.1% in the assay on NCI-H23 lung; 89.7% in the assay with NCI-H226 lung; 40.1% in the assay with NCI-H322M lung; 70.8% with HOP-62 NSCLC; 1.32% (active) in the assay with NCI-H460 lung; 88.4% with HOP-92 NSCLC. Besides, the growth with NCI-H522 lung was 78.7%; in the assay with A549/ATCC NSCLC it was 30.2%; with 786-0 renal, 78.5%; with COLO 205 colon it was 44.1%; in the assay with DU-145 prostate, 71.7%; in the assay with K-562 leukemia, 20%. Further, the growth with MALME-3M melanoma is 62.5%; with MDA-MB-231 breast it was 85.8%; with SF-268 CNS it was 80.2%; in the assay with SF-295 CNS, 15.7%; in the assay on SF-539 CNS it was 72%; in the assay with UACC-257 melanoma it was 89%. Besides, in the assay on M14 melanoma, the growth was 70.1%.
For the compound `NC(=O)c1ccc[n+](CC(=O)N2CCN(c3cc4c(cc3F)c(=O)c(C(=O)O)cn4C3CC3)CC2)c1`, the growth in the assay on NCI-H23 lung was 92.4%; with NCI-H226 lung, 97.3%; with NCI-H322M lung it was 104%; in the assay with HOP-62 NSCLC, 111%; in the assay on NCI-H460 lung, 101%; with HOP-92 NSCLC it was 133%. Besides, the growth with NCI-H522 lung was -73.1% (active); in the assay with A549/ATCC NSCLC, 104%; in the assay on 786-0 renal it was 74.6%; in the assay on COLO 205 colon, 63.1%; in the assay on DU-145 prostate, 96.4%; in the assay on MALME-3M melanoma it was 6.59% (active). Moreover, the growth with MDA-MB-231 breast was 99.8%; with SF-268 CNS it was 76.7%; with SF-295 CNS, 108%; with SF-539 CNS, 88.6%; in the assay with UACC-257 melanoma, 89.4%; in the assay on M14 melanoma, 76.4%.

(Values after PubChem BioAssay (NCI).)
